Measured values: PubChem BioAssay
The source made the active and inactive calls. How the calls were made is not given here.

Biological target: Pantothenate synthetase (Mycobacterium tuberculosis (strain ATCC 25618 / H37Rv)) (UniProt P9WIL5)
Test: Recombinant Mtb pantothenate synthetase (PanC) inhibitors, coupled enzyme, confirmatory (AID 375);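 further: 0% = full reaction with vehicle and 100% = no enzyme background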
Details: coupled enzyme assay; at 10 µM, active compounds read high

Sequence of Pantothenate synthetase (Mycobacterium tuberculosis (strain ATCC 25618 / H37Rv)) (P9WIL5 whole entry, looked up): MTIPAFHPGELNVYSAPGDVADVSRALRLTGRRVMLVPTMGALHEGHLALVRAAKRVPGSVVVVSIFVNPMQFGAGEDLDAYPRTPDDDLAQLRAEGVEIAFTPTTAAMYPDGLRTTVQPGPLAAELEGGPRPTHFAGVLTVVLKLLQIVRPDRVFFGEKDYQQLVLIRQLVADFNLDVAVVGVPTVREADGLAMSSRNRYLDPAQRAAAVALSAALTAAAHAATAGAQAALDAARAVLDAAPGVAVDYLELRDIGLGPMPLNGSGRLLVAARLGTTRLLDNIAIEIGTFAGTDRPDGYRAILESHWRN

| Structure (SMILES) | inhibition |
| --- | --- |
| CCn1c(SCC(=O)Nc2cc(C)ccc2C)nc2c(c1=O)SC(C)C2 (stereo not drawn) | 0% (inactive) |
| Cc1csc2ncc(C(=O)N3CCc4ccccc43)c(=O)n12 | 6% (inactive) |
| Cc1ccc(C(=O)Nc2ccc(Cl)cn2)cc1S(=O)(=O)N1CCOCC1 | 0% (inactive) |
| c1nnc(NC2=NCCCCC2)s1 | 0% (inactive) |
| COc1ccc(-c2nc3cc(NC(=O)Cc4ccc(OC)c(OC)c4)ccc3o2)cc1 | 0% (inactive) |
| CC1(C)O[C@@H]2C[C@H]3[C@@H]4CCC5=CC(=O)C=C[C@]5(C)[C@@]4(F)[C@@H](O)C[C@]3(C)[C@]2(C(=O)CO)O1 | 2% (inactive) |
| CN(C)C(=O)c1ccc(COc2ccccc2Br)o1 | 0% (inactive) |
| Cc1[nH]c(=O)[nH]c(=O)c1S(=O)(=O)N1c2ccc(F)cc2CCC1C (stereo not drawn) | 0% (inactive) |
| Cc1cc(C)nc(NC2=NCC(=O)N2c2ccccc2Br)n1 | 0% (inactive) |
| COc1ccccc1OCCOCCn1cnc2ccccc2c1=O | 0% (inactive) |
| CN1C(=O)NC(NC(=O)C2CCCCC2)(C(F)(F)F)C1=O (stereo not drawn) | 0% (inactive) |
| CC(C)CCNC(=O)[C@H](CC(C)C)NC(=O)[C@H]1O[C@@H]1C(=O)O | 0% (inactive) |
| CC(=O)Nc1cc(NC(C)=O)cc(C(=O)OCC(=O)N2CC(C)OC(C)C2)c1 (stereo not drawn) | 2% (inactive) |
| Cn1c2c(c(=O)n(C)c1=O)CN(CCCN1CCOCC1)CN2 | 0% (inactive) |
| Cc1ccc(Cl)cc1N1CCN(C(=O)c2cn(C)c(=O)c3c2c2ccccc2n3C)CC1 | 3% (inactive) |
| CC(=O)Nc1cccc(NC(=O)CSc2nnnn2C(C)C)c1 | 5% (inactive) |
| COC(=O)c1ccc(-n2nnnc2SCc2nn[nH]n2)cc1 | 0% (inactive) |
| O=C1NCC(COCc2ccccc2)O1 (stereo not drawn) | 3% (inactive) |
| Cc1cc(C)n(-c2nc3sc4c(c3c3nnc(SCC(N)=O)n23)CC(C)(C)OC4)n1 | 0% (inactive) |
| CC(=O)Nc1nc2c(c3c1c(=O)oc1ccccc13)CC(C)CC2 (stereo not drawn) | 0% (inactive) |
| CCN(C(=O)Cc1c(C(=O)O)[nH]c2ccccc12)c1cc(OC)ccc1OC | 0% (inactive) |
| CC(C)c1nnc(NC(=O)c2ccc(N3C(=O)CCC3=O)cc2)s1 | 0% (inactive) |
| CCCCn1nnnc1SCC(=O)Nc1cccc(C)n1 | 1% (inactive) |
